MARV entry inh = blocks Marburg virus binding to or entry into cells; Potency, µM (series often up to 37.8 µM), for inactives: at the top dose activity change, negative = inhibition, actives largely listed as inhibitors; AID 540276; 1.8% of 300,000 active; Marburg virus pseudotyped entry inhibition, cell reporter; calls by dose curve; tested in HEK293 cells; note: potency is the fitted concentration of half-maximal effect
FMDV antiviral = foot and mouth disease virus antiviral activity; FMDV antiviral cell-based qHTS; 1.2% of 410,000 active; Potency, µM (highest dose often 57.9 µM), for inactives: top-dose activity change, negative = inhibition, actives largely listed as inhibitors; calls by dose curve; tested in HEK293T cells; note: read-out not given here; potency is the fitted concentration of half-maximal effect; nearly all actives have a fitted effect of over 45% in size
LASV entry inh = Lassa virus entry inhibition. Lassa virus pseudotype entry inhibition, cell reporter. Potency, µM (series often up to 37.9 µM), for inactives: at the highest dose activity change, negative = inhibition, usual class: inhibitors. 1.2% of 300,000 active. AID 540256; calls by dose curve; tested in HEK293 cells; note: potency is the fitted concentration of half-maximal effect; nearly all actives have a fitted effect of over 50% in size
HCV inh = blocks hepatitis C virus; Huh7.5.1 HCVcc-Cre infection, luciferase reporter, 44 h; Potency, µM (top dose mostly 41.8 µM), for the others: at the top dose activity change, negative = inhibition, usual class: inhibitors; 3.4% of 340,000 active; active = well fitted inhibition curve with a large enough effect; inconclusive = small, poorly fitted or top-dose-only effect, or another doubt; inactive = no such curve, though single readings can be large or run the other way; note: potency is the fitted concentration of half-maximal effect
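Reporter virus HCVcc-Cre (~0.5 moi) infects cells exposed to compound; seeding density 1,000 cells/well with 4 h settling beforehand. Luminescence, 15 sec read, taken 44 h post-infection following a 15 min RT substrate incubation.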
HCMV inh = human cytomegalovirus inhibition. HFF cells, HCMV-luciferase reporter, 72 h; active compounds read low. activity change, negative = inhibition, % at 57.5 µM. 4.5% of 410,000 active; in the data active = activity change below about -60%; inconclusive = no clear call, values can overlap the other calls; inactive = above about -39%
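Two compound doses tested in HFFs infected with HCMV-luciferase, MOI 1 PFU/cell, 72 h at 37C. Lysate luminescence read with OneGlo; data normalized against buffer-only and 10uM Salinomycin inhibitor controls.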
* hit, by the source's call; ? = inconclusive; . = no result shown; ! = not active in a repeat; [ ] = remark or other dose. In the library only some 7.9% were active in any assay of this set; here they are far more common. % is set by controls: 0 for no effect and ±100 for the full control effect.

SMILES	MARV entry inh	FMDV antiviral	LASV entry inh	HCV inh	HCMV inh
CCSc1ccc(-c2nn(-c3ccccc3)cc2/C=C(/C#N)C(=O)NC)cc1	8%	-18%	-10%	12%	2
Cc1cccc(C)c1NC(=O)CN(C)C(=O)C1CCN(c2ncnc3sc(C)c(C)c23)CC1	?	?	-12%	?	?
CCOc1ccccc1-c1noc(CCCC(=O)Nc2cccc(C(F)(F)F)c2)n1	?	-9%	2%[46.1 µM]	.	1
O=C(Nc1cccc2ccccc12)c1cnsn1	.	-1%	.	9%	-64*
Cc1ccc(NC(=O)C2CCCN(S(=O)(=O)c3cnc[nH]3)C2)cc1F (stereo not given)	.	-10%	.	?	61
O=C(Cn1nc(CNc2ccc(Br)cc2)[n+]2c1CCCCC2)c1ccc([N+](=O)[O-])cc1	-18%	-12%	-2%	-6%	-92*
COc1ccc(Oc2nc(-c3ccccn3)nc3ccccc23)cc1	?	3%	?	13µM*	-70*
CC1(C(=O)NS(=O)(=O)c2cccs2)CCN1C(=O)Cc1ccccc1 (stereo not given)	.	7%	.	.	-3
COc1cc(-c2coc3c(C(=O)NCc4ccc(OC)c(OC)c4)cccc23)ccc1O	.	18µM*	.	.	-73*
O=C(c1cccnc1)N1CC(=O)N2[C@@H](CO)[C@H](c3ccc(Br)cc3)[C@@H]2C1	.	.	.	.	4
NS(=O)(=O)c1cccc(NC(=O)c2cncc(Br)c2)c1	.	6%	.	8%	-9
CCOC(=O)C1(c2ccccc2)CCN(CCC(=O)Nc2cccc(Br)c2)CC1	2.8µM*	-33%	13µM*	11µM*	?
COc1ccc(C)cc1S(=O)(=O)N1CCN(C(=O)c2ncoc2-c2ccc(C)cc2)CC1	2%[46.1 µM]	-20%	?	-10%	-70*
Cc1cc(C)n(CCCN2CCC(C(=O)Nc3cccc(-c4cccc(F)c4)c3)CC2)n1	13µM*	?	-8%	?	-100*
CCC1CN(CCNC(=O)c2ccc(N3CCOCC3)cc2)Cc2cc(OC)ccc2O1 (stereo not given)	.	-5%	.	.	.
Cc1ccc(CNS(=O)(=O)c2cc3[nH]c(=O)c(=O)[nH]c3cc2C)cc1	.	-7%	-8%[46.1 µM]	.	0
CCOc1ccc(NS(=O)(=O)c2cc(NC(=O)c3ccc(C)cc3)ccc2Cl)cc1	?	11%	?	7.9µM*	-38
COc1ccc(-c2cc(-c3nc4ccccn4c3NCc3ccccc3)ccc2OC)cc1	.	3.5µM*	.	?	-79*
O=C(NC1CCCc2c1cnn2-c1ccc(F)cc1F)c1ccccc1N1CCOCC1 (stereo not given)	?	-19%	8%	.	-75*
Cn1nc(C(=O)NC2CCC(O)CC2)c2ccccc2c1=O (stereo not given)	.	-17%	.	12%	-65*
COc1cccc(C(C)(O)c2nc(-c3cccc4cccnc34)cs2)c1 (stereo not given)	.	-11%	.	.	20
Cc1nc2ccccc2c(=O)n1-c1ccc(C(=O)O)cc1	.	37%	.	-1%	18
CCCCCCCCC(c1nc2ccccc2[nH]1)N1CCN=C1c1cc2ccccc2[nH]1 (stereo not given)	.	-22%	.	.	-103*
CCc1noc(C)c1C(=O)Nc1nc(-c2cccs2)cs1	13%[46.1 µM]	-14%	-3%	-12%	-11
O=C(NCC(c1ccc(F)cc1)N1CCOCC1)c1ccc([N+](=O)[O-])o1 (stereo not given)	?	-11%	-14%	?	-87*
SMILES	MARV entry inh	FMDV antiviral	LASV entry inh	HCV inh	HCMV inh
Cc1cc(C(=O)COC(=O)c2ccc[nH]c2=O)c(C)n1C	-4%	24%	0%	4%	-20
Cc1sc2ncnc(N3CCC(C(=O)Nc4ccc(OC(F)F)c(Cl)c4)CC3)c2c1C	.	?	.	20µM*	-2
Cc1cnc(SCc2ccccn2)nc1C1CCCN(C(=O)c2ccc3c(c2)OCO3)C1 (stereo not given)	.	-19%	.	.	.
C=CCN1C(=O)C(Cc2ccc(OCC)cc2)S/C1=N\N=C\c1cccs1 (stereo not given)	-27%	-15%	11µM*	?	30
CC(C(=O)Nc1sc2c(c1C(=O)NCC1CCCO1)CCC2)N1C(=O)c2ccccc2C1=O (stereo not given)	?	-27%	-9%	-12%	-100*
COc1cccc(-c2nc3c(C#N)c[nH]n3c2NC2CCCC2)c1OC	-19%[46.1 µM]	2%	-13%[46.1 µM]	.	7
COc1ccccc1C1CN(Cc2cnn(C)c2C)Cc2ccccc2O1 (stereo not given)	.	-10%	.	.	.
Cn1c(=O)c2c(nc(NCc3ccc4c(c3)OCO4)n2Cc2ccc(F)cc2)n(C)c1=O	?	?	-13%	11µM*	-34
COc1ccc([N+](=O)[O-])cc1NC(=O)Cc1ccc(Cl)cc1	?	?	-19%	8.9µM*	-10
Cc1[nH]n(-c2ccccc2)c(=O)c1/C=N/NC(=O)c1cccc(F)c1	.	-6%	.	11µM*	-98*
COc1ccc(C2c3ccsc3CCN2C(=O)NC(C)(C)C)cc1 (stereo not given)	.	-16%	.	22µM*	-39
COC(=O)CCC(=O)N(CCN(C(=O)CCC(=O)OC)c1ccccc1)c1ccccc1	-14%[46.1 µM]	-10%	-1%[46.1 µM]	-1%	-95*
O=Cc1c(Cl)nc2ccccn2c1=O	?	-19%	?	10µM*	77
CC1CC(C)CN(S(=O)(=O)c2ccc3c(c2)oc(=O)n3CC(=O)N(C)Cc2ccccc2)C1 (stereo not given)	.	-27%	.	-28%	-79*
COc1cccc(-c2nccc(NCCc3c[nH]c4ccc(OC)cc34)n2)c1	.	-22%	.	.	.
O=C(NNC(=O)c1ccc(O)c(Cl)c1)c1cccc(S(=O)(=O)N2CCOCC2)c1	10µM*	-1%	-20%	13%	-3
Cc1nc2cnc(Oc3cccc(Cl)c3)nc2n(Cc2ccc(F)cc2)c1=O	.	-28%	.	.	.
O=C(Nc1cccc(C(=O)OCc2cc(=O)n3c4c(sc3n2)CCCC4)c1)c1cccc(F)c1	.	-14%	?	.	-74*
CC(NC(=O)Nc1cc(Cl)ccc1Cl)c1c(-n2cccc2)sc2c1CCCC2 (stereo not given)	-6%[46.1 µM]	-9%	-3%[46.1 µM]	.	-40
CCn1cc(CN2CCc3c([nH]c4ccccc34)C2c2cccc(OC)c2OC)c(C)n1 (stereo not given)	?	-11%	-9%	-6%	21
CN(C)c1ccc(-c2nc3ccccn3c2Nc2ccc3c(c2)OCCO3)cc1	?	17%	6%[46.1 µM]	.	-96*
c1ccc(CN2CCN(c3ncnc4c3[nH]c3ccccc34)CC2)cc1	?	10µM*	?	11µM*	-106*
CCOC(=O)c1cc(NC(=O)c2cnccn2)cc(C(=O)OCC)c1	?	9%	24%[14.3 µM]	4%	-93*
[O-]/C(=C(\C(=S)Nc1cccc2ccccc12)[n+]1ccccc1)c1ccc(Cl)s1	13%	-6%	6%	3%	32

Screening data from PubChem.
